Screening data as filed in PubChem.
Most compounds without a hit are left out; they make up all but 2% or so of the library.
TDP-43 yeast inh – TDP-43 toxicity inhibition in yeast; Potency, µM (doses to about 46.1 µM), for inactives: at the highest dose growth rescue (activation), most hits filed as activators; AID 652104; TDP-43 expressing yeast growth rescue, BacTiter-Glo, 24 h; hit rate 1.8% among 410,000; note: potency is the fitted concentration of half-maximal effect; % of control where 0% means no effect; nearly all actives have a fitted effect of over 50% in size
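Yeast expressing TDP-43 (pregrown in raffinose, seeded at OD600=0.02 in galactose medium) exposed to compounds 24 hr at 30 deg C. Growth read by BacTiter-Glo luminescence; rescue of toxicity appears as increased signal.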
aSyn yeast inh – inhibitors of alpha-synuclein toxicity in yeast; Yeast expressing alpha-synuclein, growth rescue, BacTiter-Glo, 24 h; Potency, µM (highest dose often 46.1 µM), for inactives: at the top dose growth rescue (activation), hits mostly activators; hit rate 0.14% among 370,000; note: potency is the fitted concentration of half-maximal effect; % of control where 0% means no effect; nearly all actives have a fitted effect of over 65% in size
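Rescue of yeast growth: cells expressing toxic alpha-synuclein, induced in galactose at OD600 0.02, incubated with compound 24 h at 30 C. ATP luminescence quantified growth; inhibitors of toxicity appear as activators.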
mIDH1 inhibitor – inhibitors of human mutant IDH1 R132H; O75874; IDH1-R132H enzyme, NADPH consumption, diaphorase/resazurin fluorescence; Potency, µM (series often up to 76.6 µM), for inactives: top-dose activity change, negative = inhibition, actives largely listed as inhibitors; hit rate 0.093% among 390,000; AID 602179; note: potency is the fitted concentration of half-maximal effect; % is set by controls: 0 for no effect and ±100 for the full control effect; nearly all actives have a fitted effect of over 65% in size
Target sequence (O75874 whole entry R132H, stated change not applied): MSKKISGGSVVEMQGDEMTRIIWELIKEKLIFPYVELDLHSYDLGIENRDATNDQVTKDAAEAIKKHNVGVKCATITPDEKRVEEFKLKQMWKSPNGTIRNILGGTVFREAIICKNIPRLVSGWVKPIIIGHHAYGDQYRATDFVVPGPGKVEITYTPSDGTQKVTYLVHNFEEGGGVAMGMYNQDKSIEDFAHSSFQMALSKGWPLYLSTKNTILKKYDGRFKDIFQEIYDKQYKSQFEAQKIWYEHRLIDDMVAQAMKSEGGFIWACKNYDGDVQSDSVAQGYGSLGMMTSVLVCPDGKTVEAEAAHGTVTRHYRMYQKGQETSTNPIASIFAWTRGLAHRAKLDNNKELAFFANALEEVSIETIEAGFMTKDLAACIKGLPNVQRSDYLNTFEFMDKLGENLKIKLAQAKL
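IDH1-R132H (0.5 ug/mL) preincubated 30 min with compound, then NADPH (0.016 mM) and alpha-KG (2 mM) added; 80 min at RT, pH 7.5. Remaining NADPH coupled via diaphorase/resazurin to fluorescence (540/590 nm); concentration-response curves normalized to no-enzyme control.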
LDHA block – blocks human lactate dehydrogenase A. P00338. purified LDHA, NADH/diaphorase-resazurin fluorescence; hits give low values. activity change, % (values are at about 110 or 230 µM). hit rate 0.15% among 480,000. AID 1347041; in the data active = activity change below about -30%; inconclusive = mostly about -25% to -30%;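 note: plate controls were DMSO wells for no effect and wells without enzyme for full effect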
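Enzyme activity of human lactate dehydrogenase 5 (2 nM; 0.06 mM NADH, 0.2 mM pyruvate, 5 min, RT) is measured via a resazurin/diaphorase fluorescence readout of residual NADH.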
Abeta rescue – restores growth of yeast expressing A-beta42 peptide; yeast expressing A-beta42, growth rescue, OD600, 48 h; response scale: 0% DMSO, 100% iron-clioquinol control; AID 1347071; hit rate 0.063% among 410,000; Potency, µM (doses to about 46.1 µM), most hits filed as activators; note: potency is the fitted concentration of half-maximal effect; nearly all actives have a fitted effect of over 55% in size
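Yeast A-beta toxicity model in growth medium with pinned compounds, 48 h at 30 C; growth read as absorbance at 600 nm. Normalized to FeCl3/clioquinol equimolar mix (positive) and DMSO (negative).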
FUS suppressor – suppressors of FUS proteinopathy in yeast | hit rate 0.24% among 390,000 | Potency, µM (doses to about 76.6 µM), hits mostly activators | S. cerevisiae FUS-expressing, growth rescue, OD600, 24 h;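 note: potency is the fitted concentration of half-maximal effect; plate controls were DMSO vehicle for no effect and reference control for full effect; nearly all actives have a fitted effect of over 55% in size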
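Read-out: OD at 600 nm after 24hr at 30C, reporting rescue of FUS-induced yeast toxicity. Cells at OD 0.005 in galactose (2%) minimal medium; compounds tested in a dilution series; CP55940 titration from 92uM final as control.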
An asterisk follows results filed as active; i = inactive; ? = inconclusive; . = not tested or not shown. Unless noted, calls come from the whole dose curve; as a rule, active = well fitted curve in the direction sought with a large enough effect; inconclusive = small, poorly fitted or top-dose-only effect, or another doubt; inactive = no such curve, though single readings can be large; an effect the other way counts as inactive or inconclusive.

SMILES	TDP-43 yeast inh	aSyn yeast inh	mIDH1 inhibitor	LDHA block	Abeta rescue	FUS suppressor
COc1ccc(/C=C/C(=O)OCC(=O)NCCCc2ccccc2)cc1OC	35µM*	1%	13%	-3	i	i
Cc1ccc(CSCC(=O)N2CCN(c3cc(Cl)ccc3C)CC2)cc1	18µM*	.	-3%	0	i	i
CCN(CC)C(=O)CSc1nc2ccc(NC(=O)CSc3nccn3C)cc2s1	-7%	2%	3%	-4	i	i
Cc1ccc(/C=N/NC(=O)c2cccs2)cc1	.	.	.	7	.	.
CC(=O)N(C)c1ccc(NC(=S)NC(=O)/C=C/c2ccco2)cc1	21%	3%	-5%	-2	i	35µM*
Cc1ccccc1-n1c(-c2csc3ccccc23)n[nH]c1=S	20µM*	4%	7%	-7	i	i
O/N=C1\CCCc2c1nc(-c1ccccc1)n2O	.	.	.	6	.	.
NC(=O)NOCc1ccc(Cl)cc1Cl	20%	0%	-6%	-8	i	i
Fc1ccc(C=Nc2cccc3c(N=Cc4ccc(F)cc4)cccc23)cc1	.	.	.	18	.	.
Cc1cc(Nc2cccc(Cl)c2)nc2ccc(NC(=O)c3cccc(N(C)C)c3)cc12	16µM*	.	13%	-3	i	?
CC(C)COc1ccc(C(=O)Nc2nonc2-c2ccc(OC(C)C)cc2)cc1	.	.	.	-30*	.	.
Cc1ccc(Cl)c2sc(NC(=O)C3=COCCO3)nc12	11µM*	-7%	5%	-1	i	i
COc1cccc2c1C(=O)c1c(O)c3c(c(O)c1C2=O)C[C@@](O)(C(=O)CO)C[C@@H]3O[C@H]1C[C@H](N)[C@H](O)[C@H](C)O1	?	4.5µM*	-21%	35	i	i
COc1ccc(OC(C)C(=O)Nc2cccc([N+](=O)[O-])c2)cc1 (configuration not stated)	10µM*	-8%	4%	-13	i	.
Cc1ccc(-c2nc(CS(=O)(=O)CC(=O)NCc3ccccc3C)c(C)o2)cc1	.	.	.	-3	.	.
CC(C)(C)NC(=O)NC(=O)CSc1nnc(-c2ccccc2)c(-c2ccccc2)n1	.	.	.	-15	.	.
Cc1nn(C)c(C)c1Nc1ccc(S(=O)(=O)NC(C)C)cc1[N+](=O)[O-]	.	.	.	3	.	.
O=C(COC(=O)COc1ccc(Br)cc1)Nc1ncc(C(F)(F)F)cc1Cl	.	.	.	11	.	.
Cc1nnc2c3ccccc3nc(Nc3cccc(O)c3)n12	35µM*	.	-6%	-4	i	i
O=C1C=C(c2ccc(Oc3ccccc3)cc2)C[C@@H](c2ccc(F)cc2)C1	0%	8%	-2%	-4	i	i
CCS(=O)(=O)c1nc2ccccc2n1Cc1ccccc1Cl	16µM*	-4%	1%	0	i	i
CC(C)NS(=O)(=O)c1ccc(Cl)c(C(=O)NCc2ccc(-c3nc4ccccc4s3)o2)c1	.	.	.	0	.	.
O=C1c2ccccc2-c2cc(Br)ccc2NC1O (configuration not stated)	?	22µM*	14%	1	i	i
CCN(CC)c1ccc(/C=N/NC(=O)c2nnn(-c3nonc3N)c2C(C)C)c(O)c1	?	14µM*	1%	1	14µM*	?
Cc1cccc(-c2cc(Nc3ccc(C)c(C)c3)nc(C)n2)c1	.	.	.	3	.	.
COc1ccc2c(=O)c(-c3ccccc3OC)c(C)oc2c1	.	.	.	-1	.	.
O=Cc1cccc2[nH]ccc12	.	.	.	-4	.	.
Cc1ccc(Cc2c(-c3ccc(F)cc3)nc3c(C)cc(Br)cn23)cc1	22µM*	3%	.	-6	i	i
